Screening results deposited in PubChem by several laboratories.
A selection: hits, their analogues and other compounds. The true share with any hit is near 4.8%.
NALP1 inh: inhibitors of NALP1 inflammasome in yeast; 0.61% of 280,000 active; inhibition, % at 10 µM; S. cerevisiae NALP1/ASC/caspase-1 growth, X-gal OD620, 72 h; in the data active = inhibition mostly above about 24%, no sharp cut-off; inactive = mostly below about 32%
tim23-1 inh: inhibits growth of tim23-1 mutant yeast. S. cerevisiae tim23-1 growth, BacTiter-Glo luminescence, 24 h. inhibition, % at 20 µM. 1.3% of 330,000 active. AID 463212;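 active = growth inhibition of the mutant yeast at or above 50%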;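 note: temperature-sensitive mutant grown at 25 °C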
SKKanGAS inh: inhibitors of SKKanGAS S. pyogenes growth in kanamycin (SK-promoter or general growth effect); BacTiter-Glo, 6 h; inhibition, % at 7.5 µM; 1.3% of 300,000 active;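 active = mean replicate score, as percent of positive control median, at least 50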;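 note: strain carries kanamycin resistance gene driven by streptokinase promoter and grows in 40 µg/ml kanamycin; loss of luminescence reflects streptokinase promoter inhibition or plain growth inhibition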
TIM10 inh: TIM10 yeast growth inhibition; 1.4% of 330,000 active; S. cerevisiae TIM10 strain growth, BacTiter-Glo luminescence, 24 h; inhibition, % at 10 µM;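 active = inhibition of 40% or more at the single tested concentration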;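 note: wild-type TIM10 isogenic control strain grown at permissive 25 °C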
tim10-1 inh: tim10-1 yeast growth inhibition | S. cerevisiae tim10-1 ts strain growth, BacTiter-Glo, 24 h | inhibition, % at 20 µM | 2.2% of 330,000 active;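 active = inhibition of at least 40%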;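 note: mutant grown at 25 °C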
PfHsp90 yeast 2: growth inhibition of yeast expressing Plasmodium Hsp90. inhibition, % at 9.4 µM. S. cerevisiae expressing PfHsp90, BacTiter-Glo ATP, 48 h; yeast lacking PDR1 and PDR3 efflux regulators. 0.32% of 310,000 active;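 active = every replicate shows inhibition above about 80%, whatever the replicate mean, limit read from the data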
tim10-1 confirm: confirmation of tim10-1 mutant yeast growth inhibitors. S. cerevisiae tim10-1 ts strain growth, BacTiter-Glo, 24 h. inhibition, % at 20 µM. shares compounds with tim10-1 inh. 56% of 7,400 active. AID 463213;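 active = inhibition of yeast growth at or above a set limit in either of two repeat tests at 20 µM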;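 note: tim10-1 mutant grown at permissive 25 °C to find synthetic lethal compounds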
tim10 confirm: TIM10 yeast growth inhibition, confirmed; shares compounds with TIM10 inh; AID 463215; S. cerevisiae tim10 strain growth, BacTiter-Glo luminescence, 24 h; 63% of 4,600 active; inhibition, % at 10 µM;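 active = inhibition of yeast growth at or above a set limit in either of two replicates at 10 µM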; note: this counterscreen used the strain with wild-type TIM10
Hits are given with their value; i = inactive; ? = inconclusive; nt = no result given.

SMILES | NALP1 inh | tim23-1 inh | SKKanGAS inh | TIM10 inh | tim10-1 inh | PfHsp90 yeast 2 | tim10-1 confirm | tim10 confirm
COc1ccc(-c2cc3ccccc3n2CC(O)Cn2nc(C)cc2C)cc1 (stereo not given) | i | i | i | 41 | i | i | nt | 35
CCOC(=O)c1ccccc1N1C(=O)CSC1=S | i | i | i | 48.5 | 49.5 | i | i | 45.5
NC(=O)/C(=N\OC(=O)c1ccco1)c1nc(-c2ccc(Br)cc2)cs1 | i | i | i | 45.8 | 42.6 | i | 39.7 | 43.4
O=C(NN1C(=O)/C(=C/c2cccnc2)SC1=S)C(c1ccccc1)c1ccccc1 | i | i | i | 41.5 | 49.4 | nt | 41.2 | i
CN(C)S(=O)(=O)c1cccc(NC(=O)COc2ccc(C(=O)c3ccccc3)cc2)c1 | i | i | i | i | i | i | nt | nt
COc1ccc(C2=CC(=O)CC(c3ccccc3)C2)cc1 (stereo not given) | i | i | i | i | i | i | nt | nt
COc1ccc(C(NC(C)=O)c2nccc3cc(OC)c(OC)cc23)cc1OC (stereo not given) | i | i | i | i | i | i | nt | nt
CC(=O)Nc1nc2nc(-c3ccccc3)cc(-c3ccccc3)n2n1 | i | i | i | i | i | i | nt | nt
CC(=NN=C(C)c1ccc(O)cc1)c1ccc(O)cc1 | nt | nt | nt | nt | nt | i | nt | nt
O=C(N/N=C/c1nn(-c2ccccc2)cc1-c1ccccc1)c1ccncc1 | i | i | i | 40.4 | i | i | nt | i
O=C(NC1CCCCC1)c1cccnc1Sc1ccccc1Cl | i | i | i | i | i | i | nt | nt
CN(CCC#N)C(=O)COC(=O)c1ccc2c(=O)n3c(nc2c1)CCC3 | i | i | i | i | i | i | nt | nt
O=[N+]([O-])c1ccc(S(=O)(=O)c2ccccc2)nc1 | i | i | i | 60.1 | 63.6 | i | 57.8 | 52.1
Cn1nc(C(F)(F)F)c2cc(NC(=O)OCc3ccc(F)cc3)sc21 | i | i | i | 56.2 | 57.8 | i | 48.8 | 54.0
Cc1ccc(-c2noc(CCC(=O)NC3CC3)n2)cc1 | i | i | i | i | i | i | nt | nt
O=C(Nc1nc2nc(-c3ccccc3)cc(-c3ccccc3)n2n1)c1ccco1 | i | i | i | 60.0 | 42.7 | i | i | i
COc1ccc(OC)c2c1C(=O)C(Cl)=C(Cl)C2=O | 38.7 | i | i | 96.4 | 91.1 | 110.0 | 93.7 | 99.3
CC(=O)N1CCN(c2ccc(NCc3cccc4ccccc34)cc2)CC1 | i | i | i | i | i | i | nt | nt
COc1cccc(CN(C)C(=S)Nc2cccc(C)c2)c1 | i | i | i | i | i | i | nt | nt
C(=N\N(c1ccccc1)c1ccccc1)/c1ccc(N2CCOCC2)s1 | i | i | i | i | i | i | nt | nt
c1csc(-c2ccnc3ncnn23)c1 | i | i | i | i | i | i | nt | nt
COC(=O)c1ccccc1NC(=S)NC(=O)COc1ccccc1Cl | i | i | i | 42.3 | 41.8 | nt | i | i
COc1ccc(C(=O)N2CCCc3ccccc32)cc1 | i | i | i | i | i | i | nt | nt
CCC(=O)NC(=S)Nc1ccc(NC(=O)COc2ccc([N+](=O)[O-])cc2)cc1 | i | i | i | i | i | i | nt | nt
O=C(O)c1cccc(N2C(=O)/C(=C/c3ccc(SCc4ccc(Cl)cc4)o3)SC2=S)c1 | i | nt | nt | nt | nt | i | nt | nt
SMILES | NALP1 inh | tim23-1 inh | SKKanGAS inh | TIM10 inh | tim10-1 inh | PfHsp90 yeast 2 | tim10-1 confirm | tim10 confirm
CCC(=O)OCCNc1cc(Sc2nc3ccccc3s2)c2nonc2c1[N+](=O)[O-] | i | i | ? | 77.4 | 93.2 | i | 91.0 | 94.2
S=c1[nH]nc(-c2ccco2)n1/N=C/C(Cl)=C/c1ccccc1 | i | i | i | i | i | i | nt | nt
Nc1ccc(S(=O)(=O)c2ccccc2)nc1 | i | i | i | i | i | i | nt | nt
Oc1cccc(/C=N/N(Cc2ccccc2)c2ccccc2)c1 | i | i | ? | 48.4 | 53.0 | nt | i | 41.4
O=C(O)CCCn1cc(NC(=O)c2cc(F)c(F)cc2Cl)cn1 | i | i | i | i | i | i | nt | nt
Cc1ccc(-c2ccc(/C=N\n3cnnc3)o2)c(Br)c1 | i | i | i | i | i | i | nt | nt
CC(=O)Nc1ccc(S(=O)(=O)N2CCSC2c2ccc(Cl)cc2)cc1 (stereo not given) | i | i | i | 40.2 | 52.8 | i | 38.7 | i
CCn1c(N2CCN(S(=O)(=O)c3ccccc3)CC2)nc2ccccc21 | i | i | i | i | i | i | nt | nt
O=C(Nc1cnn(Cc2ccc(Cl)cc2Cl)c1)c1noc2c1CCCC2 | i | i | nt | i | i | i | nt | nt
N#C/C(=C\c1ccncc1)C(=O)Nc1ccc(C(=O)O)cc1 | i | i | i | i | i | i | nt | nt
CCCC(=O)Nc1ccc(-c2nc3cc(C)ccc3o2)cc1 | i | i | i | 54.9 | 43.5 | i | 32.2 | 51.7
Cc1cccc(NC(=O)/C(C#N)=C/c2ccc(Sc3ccccc3)o2)c1C | i | i | i | i | i | i | nt | nt
O=C(O)c1ccc(COc2ccccc2C=C2C(=O)c3ccccc3C2=O)cc1 | i | i | i | i | i | i | i | nt
CN(C)CCCN(C(=O)C1COc2ccccc2O1)c1nc2cc3c(cc2s1)OCO3 (stereo not given) | i | i | i | 55.0 | 55.9 | i | 48.6 | 44.0
C/C=C/c1ccc(OCCCCN2C(=O)NC(C)(C)C2=O)c(OC)c1 | i | i | i | i | i | i | nt | nt
COc1ccc(S(=O)(=O)n2nc(OC(=O)c3cccs3)cc2N)cc1 | i | i | i | 44.1 | 44.9 | i | 30.8 | 51.7
O=C(COc1ccc(-c2nnc(N3CCCCC3)c3ccccc23)cc1)N1CCCCC1 | i | i | i | 42 | i | i | nt | i
O=C(Nc1nc2ccc(F)cc2s1)c1cccc(S(=O)(=O)N2CCc3ccccc32)c1 | i | i | i | 50.0 | 40.3 | i | i | i
CCc1cccc(C)c1NC(=S)NCc1ccc2[nH]c(C)cc2c1 | i | i | i | 47.5 | 50.8 | i | i | 36.7
CC12CCC(C(=O)Nc3nc4ccc(Br)cc4s3)(OC1=O)C2(C)C (stereo not given) | i | i | i | 47.8 | 50.5 | i | 42.2 | 31.8
Cc1cc(C=O)c(C)n1-c1ccc2c(c1)OCO2 | i | i | i | i | i | i | nt | nt
CCOC(=O)c1sc(NCc2ccco2)c(-c2nc3ccccc3s2)c1N | i | i | i | i | i | i | nt | nt
COc1ccc(N2CCN(C3CC(=O)NC3=O)CC2)cc1 (stereo not given) | i | i | i | i | i | i | nt | nt
CCCOc1ccc(/C=c2\sc3nc(-c4ccco4)nn3c2=O)cc1OCC | i | i | i | i | i | i | nt | nt
Cn1c(Cl)cnc1C1CC(=O)c2cc(Cl)ccc2O1 (stereo not given) | i | i | i | 72.0 | 65.8 | i | 57.8 | i
